{
  "source": "PubChem BioAssay (NCATS)",
  "note": "Where “and” joins values, the source holds several entries; their conditions need not be identical. Equal values may be shown once. Records with an inconclusive call do not appear. Entries that show only a call come without a potency. Calls of active or inactive are those of the source. Calls follow the shape of the dose curve; as a rule, active = well fitted curve in the direction sought with a large enough effect; inconclusive = small, poorly fitted or top-dose-only effect, or another doubt; inactive = no such curve, though single readings can be large; an effect the other way counts as inactive or inconclusive.",
  "data": [
    {"target": "Rap guanine nucleotide exchange factor 3 (Homo sapiens) (UniProt O95398)", "sequence (O95398 whole entry, looked up)": "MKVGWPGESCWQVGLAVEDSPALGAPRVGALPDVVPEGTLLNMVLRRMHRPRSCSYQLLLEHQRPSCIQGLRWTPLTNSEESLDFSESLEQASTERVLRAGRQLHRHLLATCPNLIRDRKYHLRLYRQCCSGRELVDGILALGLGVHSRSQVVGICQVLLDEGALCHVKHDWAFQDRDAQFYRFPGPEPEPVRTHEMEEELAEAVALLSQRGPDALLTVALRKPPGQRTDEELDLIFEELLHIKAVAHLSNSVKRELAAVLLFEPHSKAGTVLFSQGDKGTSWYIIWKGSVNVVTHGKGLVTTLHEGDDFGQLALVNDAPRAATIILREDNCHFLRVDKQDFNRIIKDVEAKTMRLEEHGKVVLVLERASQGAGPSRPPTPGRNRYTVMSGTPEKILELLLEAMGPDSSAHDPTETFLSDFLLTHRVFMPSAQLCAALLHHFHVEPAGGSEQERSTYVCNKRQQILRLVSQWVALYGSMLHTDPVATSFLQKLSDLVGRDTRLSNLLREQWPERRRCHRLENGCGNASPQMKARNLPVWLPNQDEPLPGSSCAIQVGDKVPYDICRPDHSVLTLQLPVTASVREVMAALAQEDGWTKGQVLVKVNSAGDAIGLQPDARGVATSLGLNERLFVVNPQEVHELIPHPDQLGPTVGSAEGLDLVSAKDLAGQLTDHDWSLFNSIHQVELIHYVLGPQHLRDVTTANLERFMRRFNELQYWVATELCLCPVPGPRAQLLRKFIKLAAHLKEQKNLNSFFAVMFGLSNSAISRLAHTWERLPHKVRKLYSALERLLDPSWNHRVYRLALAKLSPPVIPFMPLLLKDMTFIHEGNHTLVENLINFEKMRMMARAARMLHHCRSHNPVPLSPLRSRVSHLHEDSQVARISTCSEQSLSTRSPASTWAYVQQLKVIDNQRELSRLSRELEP", "assay": "Confirmatory qHTS for agonist of cAMP-regulated guanine nucleotide exchange factor 3 (EPAC1) (AID 1645881); also: nearly all actives have a fitted effect of over 75% in size; also: potency is read from the fitted curve at half-maximal effect", "settings": "EPAC1 Rap1B BODIPY-GDP exchange fluorescence; series mostly up to 154 µM", "values": [
      {"smiles": "CCOC(=O)C1=C(C)NC(C)=C(C(=O)OC)C1c1cccc(Cl)c1Cl", "note": "(centres undefined)", "Potency": "inactive"},
      {"smiles": "COc1cc2c(cc1OC)-c1cc(=Nc3c(C)cc(C)cc3C)n(C)c(=O)n1CC2", "Potency": "inactive"},
      {"smiles": "CCOC(=O)C1=C(C)NC(C)=C(C(=O)OC)C1c1cccc([N+](=O)[O-])c1", "note": "(centres undefined)", "Potency": "inactive"},
      {"smiles": "Cc1nc2sccn2c(=O)c1CCN1CCC(=C(c2ccc(F)cc2)c2ccc(F)cc2)CC1", "Potency": "inactive"},
      {"smiles": "COCCOC(=O)C1=C(C)NC(C)=C(C(=O)OC(C)C)C1c1cccc([N+](=O)[O-])c1", "note": "(centres undefined)", "Potency": "inactive"},
      {"smiles": "COC(=O)C1=C(C)NC(C)=C(C(=O)OCCN(C)Cc2ccccc2)C1c1cccc([N+](=O)[O-])c1", "note": "(centres undefined)", "Potency": "inactive"},
      {"smiles": "CCCCOCCOCCOCc1cc2c(cc1CCC)OCO2", "Potency": "inactive"},
      {"smiles": "O=C1NCN(c2ccccc2)C12CCN(CCCC(c1ccc(F)cc1)c1ccc(F)cc1)CC2", "Potency": "inactive"},
      {"smiles": "CC(=O)[C@]1(O)Cc2c(O)c3c(c(O)c2[C@@H](O[C@H]2C[C@H](N)[C@H](O)[C@H](C)O2)C1)C(=O)c1ccccc1C3=O", "Potency": "63 µM (active) and 70.6 µM (active)"}
    ]},
    {"target": "Rap guanine nucleotide exchange factor 4 (Homo sapiens) (UniProt Q8WZA2)", "sequence (Q8WZA2 whole entry, looked up)": "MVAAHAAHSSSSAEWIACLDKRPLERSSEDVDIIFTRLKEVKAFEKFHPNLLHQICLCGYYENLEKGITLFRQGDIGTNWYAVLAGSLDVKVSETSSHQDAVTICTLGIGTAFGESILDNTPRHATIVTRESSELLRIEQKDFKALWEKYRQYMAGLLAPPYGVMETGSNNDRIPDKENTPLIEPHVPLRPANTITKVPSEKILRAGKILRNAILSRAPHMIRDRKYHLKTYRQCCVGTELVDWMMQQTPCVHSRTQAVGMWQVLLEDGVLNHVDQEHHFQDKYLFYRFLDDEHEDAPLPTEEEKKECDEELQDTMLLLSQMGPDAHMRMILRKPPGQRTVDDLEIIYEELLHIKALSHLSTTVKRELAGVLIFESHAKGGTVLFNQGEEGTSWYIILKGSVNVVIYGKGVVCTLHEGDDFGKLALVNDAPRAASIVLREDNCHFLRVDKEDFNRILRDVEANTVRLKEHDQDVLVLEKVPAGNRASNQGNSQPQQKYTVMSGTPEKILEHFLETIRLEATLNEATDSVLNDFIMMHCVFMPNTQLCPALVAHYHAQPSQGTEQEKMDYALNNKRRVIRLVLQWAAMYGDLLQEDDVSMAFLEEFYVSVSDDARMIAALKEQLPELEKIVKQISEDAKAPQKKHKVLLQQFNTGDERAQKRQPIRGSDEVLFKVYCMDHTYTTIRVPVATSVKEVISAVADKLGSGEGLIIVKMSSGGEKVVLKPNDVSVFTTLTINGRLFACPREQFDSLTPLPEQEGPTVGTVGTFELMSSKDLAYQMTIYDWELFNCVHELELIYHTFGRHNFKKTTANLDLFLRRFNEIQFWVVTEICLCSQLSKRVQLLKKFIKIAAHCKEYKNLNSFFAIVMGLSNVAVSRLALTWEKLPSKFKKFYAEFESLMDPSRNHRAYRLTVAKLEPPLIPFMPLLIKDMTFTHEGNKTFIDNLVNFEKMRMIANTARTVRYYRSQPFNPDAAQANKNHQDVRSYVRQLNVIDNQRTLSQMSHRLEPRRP", "assay": "Confirmatory qHTS for agonist of cAMP-regulated guanine nucleotide exchange factor 4 (EPAC2) (AID 1645884);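 also: nucleotide exchange releases bodipy-GDP from Rap1 and this lowers its fluorescence; nearly all actives have a fitted effect of over 65% in size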", "settings": "EPAC2 GEF activity, Rap1B-BODIPY-GDP fluorescence; series mostly up to 154 µM", "values": [
      {"smiles": "CCOC(=O)C1=C(C)NC(C)=C(C(=O)OC)C1c1cccc(Cl)c1Cl", "note": "(centres undefined)", "Potency": "inactive"},
      {"smiles": "Cc1nc2sccn2c(=O)c1CCN1CCC(=C(c2ccc(F)cc2)c2ccc(F)cc2)CC1", "Potency": "inactive"},
      {"smiles": "COC(=O)C1=C(C)NC(C)=C(C(=O)OCCN(C)Cc2ccccc2)C1c1cccc([N+](=O)[O-])c1", "note": "(centres undefined)", "Potency": "inactive"},
      {"smiles": "CCCCOCCOCCOCc1cc2c(cc1CCC)OCO2", "Potency": "inactive"},
      {"smiles": "O=C1NCN(c2ccccc2)C12CCN(CCCC(c1ccc(F)cc1)c1ccc(F)cc1)CC2", "Potency": "inactive"}
    ]},
    {"target": "Rap guanine nucleotide exchange factor 4 (Homo sapiens) (UniProt Q8WZA2)", "assay": "Confirmatory qHTS for antagonist of cAMP-regulated guanine nucleotide exchange factor 4 (EPAC2) (AID 1645885); also: nearly all actives have a fitted effect of over 25% in size; also: potency is read from the fitted curve at half-maximal effect", "settings": "EPAC2 Rap1B-BODIPY-GDP exchange fluorescence, biochemical; series mostly up to 114 µM", "values": [
      {"smiles": "CCOC(=O)C1=C(C)NC(C)=C(C(=O)OC)C1c1cccc(Cl)c1Cl", "note": "(centres undefined)", "Potency": "49.4 µM (active) and 47.8 µM (active)"},
      {"smiles": "COc1cc2c(cc1OC)-c1cc(=Nc3c(C)cc(C)cc3C)n(C)c(=O)n1CC2", "Potency": "44.1 µM (active)"},
      {"smiles": "Cc1nc2sccn2c(=O)c1CCN1CCC(=C(c2ccc(F)cc2)c2ccc(F)cc2)CC1", "Potency": "44.1 µM (active)"},
      {"smiles": "COCCOC(=O)C1=C(C)NC(C)=C(C(=O)OC(C)C)C1c1cccc([N+](=O)[O-])c1", "note": "(centres undefined)", "Potency": "49.4 µM (active)"},
      {"smiles": "CC(=O)[C@]1(O)Cc2c(O)c3c(c(O)c2[C@@H](O[C@H]2C[C@H](N)[C@H](O)[C@H](C)O2)C1)C(=O)c1ccccc1C3=O", "Potency": "inactive"}
    ]}
  ]
}
